Assay results as given in the supplement of paper PMC10849652.
Targets with a hit are over-represented here; the source holds about 8,800 in all. About 0.5% of all pairs of compound and target were hits.

The targets below were run with C1=CC2=NC=CN=C2C=C1/C=C/3\C(=O)NC(=O)S3 (assay: log2 fold change, soluble protein after heating vs DMSO (PISA); higher = thermal stabilisation; K562 lysate, 10 uM; active = over 0.2 and 3.5 SD of the protein, either way, in both replicates (recomputed)).
In short: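 Pellets of K562 cells were dounce-homogenised in PBS pH 7.4 with 1 mM MgCl2, and the crude extract was held at 1 mg/mL protein for a 30 min treatment with 10 μM compound. Aliquots were heated for 3 min over 48°C-58°C and pooled before NP-40 was added to 0.5% at 4°C. The supernatant from 21,000xg for 90 min was quantified by TMTpro 16plex LC-MS/MS with channel sums equalised. Values are reported from duplicates as log-two fold change in thermal stability relative to solvent controls.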

Sequence of UniProt Q9Y225 (Q9Y225 whole entry, looked up): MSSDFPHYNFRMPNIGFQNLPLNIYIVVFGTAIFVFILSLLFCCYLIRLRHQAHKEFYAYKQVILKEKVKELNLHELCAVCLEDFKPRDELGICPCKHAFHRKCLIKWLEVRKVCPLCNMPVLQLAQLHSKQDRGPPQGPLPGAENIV
Sequence of UniProt Q9BUV8 (Q9BUV8 whole entry, looked up): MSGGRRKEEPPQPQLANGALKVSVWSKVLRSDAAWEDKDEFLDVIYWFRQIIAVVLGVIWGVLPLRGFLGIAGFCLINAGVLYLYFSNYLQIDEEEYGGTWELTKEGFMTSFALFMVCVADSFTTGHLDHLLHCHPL
Sequence of UniProt Q9Y6D0 (Q9Y6D0 whole entry, looked up): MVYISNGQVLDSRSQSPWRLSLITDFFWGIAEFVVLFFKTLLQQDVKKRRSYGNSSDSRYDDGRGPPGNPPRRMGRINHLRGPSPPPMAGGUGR
Sequence of UniProt Q8WXA3 (Q8WXA3 whole entry, looked up): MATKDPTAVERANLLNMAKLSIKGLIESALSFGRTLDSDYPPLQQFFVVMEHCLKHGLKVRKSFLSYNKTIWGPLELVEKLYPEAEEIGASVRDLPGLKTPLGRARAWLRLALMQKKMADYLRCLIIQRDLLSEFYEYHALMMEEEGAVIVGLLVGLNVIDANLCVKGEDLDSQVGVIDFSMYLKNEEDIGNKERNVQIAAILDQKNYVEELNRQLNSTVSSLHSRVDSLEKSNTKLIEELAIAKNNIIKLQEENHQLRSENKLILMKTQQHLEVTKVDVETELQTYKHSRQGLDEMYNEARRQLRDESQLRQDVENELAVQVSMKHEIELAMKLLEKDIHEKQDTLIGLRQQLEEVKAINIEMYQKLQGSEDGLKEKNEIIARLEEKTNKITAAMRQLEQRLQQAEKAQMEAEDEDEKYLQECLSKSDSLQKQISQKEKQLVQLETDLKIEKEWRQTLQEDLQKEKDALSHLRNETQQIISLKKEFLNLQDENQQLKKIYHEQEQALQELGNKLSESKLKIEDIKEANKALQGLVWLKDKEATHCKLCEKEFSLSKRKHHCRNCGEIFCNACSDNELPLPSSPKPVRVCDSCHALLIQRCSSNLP
Sequence of UniProt O75943 (O75943 whole entry, looked up): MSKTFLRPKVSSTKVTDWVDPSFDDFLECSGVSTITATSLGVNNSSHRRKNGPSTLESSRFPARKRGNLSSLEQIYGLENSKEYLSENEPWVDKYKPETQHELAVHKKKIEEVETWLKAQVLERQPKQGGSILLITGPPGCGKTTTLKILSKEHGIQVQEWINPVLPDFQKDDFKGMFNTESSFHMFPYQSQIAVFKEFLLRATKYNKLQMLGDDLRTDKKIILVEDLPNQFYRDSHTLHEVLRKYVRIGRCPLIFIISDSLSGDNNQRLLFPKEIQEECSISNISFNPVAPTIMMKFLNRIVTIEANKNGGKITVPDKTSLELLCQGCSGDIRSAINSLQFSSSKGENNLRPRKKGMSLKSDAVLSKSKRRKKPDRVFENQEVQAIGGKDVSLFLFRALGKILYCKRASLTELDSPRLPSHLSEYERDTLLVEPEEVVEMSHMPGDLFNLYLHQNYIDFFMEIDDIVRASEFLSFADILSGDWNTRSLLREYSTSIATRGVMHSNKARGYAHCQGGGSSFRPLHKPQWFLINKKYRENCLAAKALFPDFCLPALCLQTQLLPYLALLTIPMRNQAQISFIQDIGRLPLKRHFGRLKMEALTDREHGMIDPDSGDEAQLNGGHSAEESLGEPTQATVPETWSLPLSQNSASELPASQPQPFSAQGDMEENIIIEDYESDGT
Sequence of UniProt Q9Y4B4 (Q9Y4B4 whole entry, looked up): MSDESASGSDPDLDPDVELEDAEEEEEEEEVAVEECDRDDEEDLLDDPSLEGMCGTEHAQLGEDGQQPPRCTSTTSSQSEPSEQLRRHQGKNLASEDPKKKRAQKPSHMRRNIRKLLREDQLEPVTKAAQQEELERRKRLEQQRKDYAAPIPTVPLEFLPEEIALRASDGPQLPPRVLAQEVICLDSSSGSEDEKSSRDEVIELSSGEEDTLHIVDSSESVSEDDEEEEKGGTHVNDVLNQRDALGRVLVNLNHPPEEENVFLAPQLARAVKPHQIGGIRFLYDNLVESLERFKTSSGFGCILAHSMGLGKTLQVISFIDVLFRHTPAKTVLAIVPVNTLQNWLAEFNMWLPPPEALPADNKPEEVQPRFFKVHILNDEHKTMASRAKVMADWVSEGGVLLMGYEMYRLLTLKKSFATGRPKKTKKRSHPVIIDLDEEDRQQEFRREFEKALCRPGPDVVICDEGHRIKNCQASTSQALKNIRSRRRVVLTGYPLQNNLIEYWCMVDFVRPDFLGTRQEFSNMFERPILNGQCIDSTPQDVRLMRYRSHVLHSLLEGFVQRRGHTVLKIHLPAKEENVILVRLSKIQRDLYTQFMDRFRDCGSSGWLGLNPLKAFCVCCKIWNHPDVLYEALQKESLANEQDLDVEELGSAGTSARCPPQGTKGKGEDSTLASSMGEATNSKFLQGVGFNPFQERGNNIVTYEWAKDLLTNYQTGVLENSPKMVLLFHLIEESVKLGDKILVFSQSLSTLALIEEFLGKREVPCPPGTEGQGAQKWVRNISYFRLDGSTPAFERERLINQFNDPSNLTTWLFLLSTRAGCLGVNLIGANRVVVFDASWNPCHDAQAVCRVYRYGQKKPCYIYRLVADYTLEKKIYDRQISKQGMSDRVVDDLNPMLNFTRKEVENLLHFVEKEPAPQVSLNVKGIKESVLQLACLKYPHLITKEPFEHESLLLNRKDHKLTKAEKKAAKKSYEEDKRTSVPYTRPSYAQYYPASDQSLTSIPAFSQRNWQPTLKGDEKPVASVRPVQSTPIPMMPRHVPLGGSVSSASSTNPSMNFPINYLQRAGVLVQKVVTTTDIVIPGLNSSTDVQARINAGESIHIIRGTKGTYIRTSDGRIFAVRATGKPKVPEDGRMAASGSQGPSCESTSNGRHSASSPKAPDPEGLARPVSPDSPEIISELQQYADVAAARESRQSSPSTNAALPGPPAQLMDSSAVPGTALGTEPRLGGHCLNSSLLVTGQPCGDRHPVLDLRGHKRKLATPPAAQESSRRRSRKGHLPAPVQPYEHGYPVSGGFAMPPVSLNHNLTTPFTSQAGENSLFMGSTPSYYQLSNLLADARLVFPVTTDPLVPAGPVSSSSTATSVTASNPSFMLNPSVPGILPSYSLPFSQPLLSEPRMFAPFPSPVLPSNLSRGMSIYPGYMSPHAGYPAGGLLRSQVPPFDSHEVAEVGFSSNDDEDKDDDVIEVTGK
Sequence of UniProt P51812 (P51812 whole entry, looked up): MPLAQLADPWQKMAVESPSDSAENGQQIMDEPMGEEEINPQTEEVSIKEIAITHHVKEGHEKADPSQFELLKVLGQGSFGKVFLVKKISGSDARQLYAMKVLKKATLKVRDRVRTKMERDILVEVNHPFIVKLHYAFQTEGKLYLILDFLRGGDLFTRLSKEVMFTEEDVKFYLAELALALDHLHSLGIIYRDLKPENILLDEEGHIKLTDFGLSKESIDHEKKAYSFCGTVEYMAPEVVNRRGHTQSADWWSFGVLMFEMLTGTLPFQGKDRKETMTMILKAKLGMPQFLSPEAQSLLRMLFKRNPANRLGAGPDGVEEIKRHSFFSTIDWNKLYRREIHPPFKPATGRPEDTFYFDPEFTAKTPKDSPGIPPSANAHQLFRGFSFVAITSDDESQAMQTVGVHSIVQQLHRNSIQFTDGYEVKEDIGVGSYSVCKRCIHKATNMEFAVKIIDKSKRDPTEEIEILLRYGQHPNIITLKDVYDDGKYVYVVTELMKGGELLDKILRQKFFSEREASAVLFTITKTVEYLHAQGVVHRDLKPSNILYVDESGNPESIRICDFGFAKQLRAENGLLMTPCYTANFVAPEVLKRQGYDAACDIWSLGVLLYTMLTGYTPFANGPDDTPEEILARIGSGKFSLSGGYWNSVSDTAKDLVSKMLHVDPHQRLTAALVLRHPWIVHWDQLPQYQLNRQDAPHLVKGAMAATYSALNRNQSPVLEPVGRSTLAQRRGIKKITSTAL
Sequence of UniProt Q92698 (Q92698 whole entry, looked up): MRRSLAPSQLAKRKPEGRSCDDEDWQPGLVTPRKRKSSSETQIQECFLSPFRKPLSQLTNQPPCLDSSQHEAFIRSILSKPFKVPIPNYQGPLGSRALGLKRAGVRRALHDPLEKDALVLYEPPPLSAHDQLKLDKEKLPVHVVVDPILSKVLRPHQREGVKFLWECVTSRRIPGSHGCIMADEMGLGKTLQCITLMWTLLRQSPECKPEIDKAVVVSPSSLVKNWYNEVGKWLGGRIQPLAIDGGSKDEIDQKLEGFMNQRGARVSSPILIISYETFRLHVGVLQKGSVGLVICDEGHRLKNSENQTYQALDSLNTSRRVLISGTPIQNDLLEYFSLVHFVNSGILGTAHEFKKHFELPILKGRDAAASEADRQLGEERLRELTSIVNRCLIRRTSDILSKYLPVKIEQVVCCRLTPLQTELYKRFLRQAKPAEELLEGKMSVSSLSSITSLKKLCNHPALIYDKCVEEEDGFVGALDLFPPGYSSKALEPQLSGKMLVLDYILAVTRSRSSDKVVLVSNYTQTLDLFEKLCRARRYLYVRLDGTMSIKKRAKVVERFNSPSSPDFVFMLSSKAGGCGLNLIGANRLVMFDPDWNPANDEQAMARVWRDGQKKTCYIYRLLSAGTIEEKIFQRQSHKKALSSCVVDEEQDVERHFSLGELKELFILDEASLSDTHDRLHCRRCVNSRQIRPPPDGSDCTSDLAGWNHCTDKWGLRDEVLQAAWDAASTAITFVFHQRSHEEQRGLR
Sequence of UniProt Q96K19 (Q96K19 whole entry, looked up): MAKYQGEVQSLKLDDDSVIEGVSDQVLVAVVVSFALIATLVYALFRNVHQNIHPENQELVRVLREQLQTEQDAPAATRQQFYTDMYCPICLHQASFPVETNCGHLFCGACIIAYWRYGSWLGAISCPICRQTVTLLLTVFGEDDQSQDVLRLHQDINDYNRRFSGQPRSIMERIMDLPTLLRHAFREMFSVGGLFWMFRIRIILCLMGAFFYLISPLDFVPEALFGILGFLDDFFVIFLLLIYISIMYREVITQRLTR

log2 fold change, inactive:
RAD54L2 (UniProt Q9Y4B4) -0.135, SAP30 (UniProt O75446) -0.037, RALGAPB isoform 3 (UniProt Q86X10) -0.146, SERAC1 (UniProt Q96JX3) -0.014, RLIM (UniProt Q9NVW2) -0.021, RNF170 (UniProt Q96K19) 0.032, RPS6KA3 (UniProt P51812) 0.004, RAD54L (UniProt Q92698) -0.072, RAB5IF isoform 5 (UniProt Q9BUV8) -0.052, RXRB isoform 3 (UniProt P28702) 0.051, RAD17 (UniProt O75943) 0.014, RHBDD1 (UniProt Q8TEB9) 0.337, RAP1B (UniProt F5GZG1) -0.206, RNF24 isoform 2 (UniProt Q9Y225) 0.083, SELENOK (UniProt Q9Y6D0) 0.089, RUFY2 isoform 1 (UniProt Q8WXA3) 0.016, RYR1 (UniProt P21817) 0.012, RNF17 (UniProt Q9BXT8) 0.553
